# PubChem BioAssay AID672 (University of Pittsburgh Molecular Library Screening Center, 2007)
# The list shows a part of the results. Values without a mark were called inactive. How the calls were made is not given here.
# Assay: H2O2 generation by compounds in DTT – biochemical, probe assessment, artefact control, dose response (AID 672)
# Details: Redox cycling H2O2 generation, phenol red/HRP
structure (smiles),measurement,value
CCc1ccc(NC(=O)CSc2nc3ccccc3c(=O)n2CCN2CCOCC2)cc1,EC50,> 50 µM
